Assay [1] in a line: TOX21_p53_BLA_p5_viability: Viability Assessment in the Tox21 HCT-116 p53 Agonism Beta-lactamase Assay, Phase 5 (AID 2283600). The method, boiled down:
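ATP luminescence (CellTiter-Glo, 30 min, RT) served as the viability read-out, with loss of signal indicating cytotoxicity. Compounds in DMSO were pinned at a 217-fold dilution onto 4000 cells/well and incubated 16 h, 37C.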

Assay [2] addresses Cellular tumor antigen p53 (Homo sapiens) (UniProt P04637). In words: TOX21_p53_BLA_p4_ratio: Tox21 HCT-116 p53 Agonism Beta-lactamase Assay, Ratio, Phase 4 (AID 2283601). In short, it runs like this:
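Signal is the blue/green (460nm/530nm) ratio of cleaved versus uncleaved CCF4-AM substrate, read after 2 h substrate loading. Cells were HCT116 carrying the p53-responsive beta-lactamase reporter, dosed 16 h at 37C, 5% CO2; CellTiter-Glo measured in parallel.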

Assay [3] is described as follows: Tanguay_ZF_120hpf_MORT_legacy: (Legacy) Oregon State University Tanguay Lab 120 Hour Post-fertilization zebrafish Assay for Mortality (AID 2283633).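 As to AC50: fitted as increase in binary mortality versus DMSO negative control.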 In short, it runs like this: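 Brightfield scoring of embryo death (binary) at 24 and 120 hpf; static exposure 6–120 hpf, 28C, sealed and foil-covered. Pronase-dechorionated 5D wild-type larvae, single embryo per well. DMSO 0.64% v/v; trimethyltin chloride 5uM positive control.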

The nature of assay [4]: Tanguay_ZF_120hpf_YSE_legacy: (Legacy) Oregon State University Tanguay Lab 120 Hour Post-fertilization zebrafish Assay for Yolk Sac Edema (AID 2283634).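 As to AC50: actives raise the incidence of yolk sac edema above the DMSO baseline.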 The method, boiled down:
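Binary brightfield scoring of yolk sac edema at 120 hpf; DMSO baseline, gain-of-signal fitting. Dechorionated 5D larvae, one per well, static exposure 6–120 hpf, 28C, 0.64% DMSO. Dead embryos not scored.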

The nature of assay [5]: Tanguay_ZF_120hpf_AXIS_legacy: (Legacy) Oregon State University Tanguay Lab 120 Hour Post-fertilization zebrafish Assay for Body Axis Malformation (AID 2283635).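 As to AC50: potency for an increased fraction of larvae scored with body axis malformation.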 The method, boiled down:
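Embryos: 5D wild-type, pronase-dechorionated 4 hpf; static exposure 6–120 hpf, 28C, sealed, dark, 1 embryo/well, 0.64% DMSO. 120 hpf axis malformation scored present/absent; dead embryos excluded. Analysed as gain of signal vs DMSO.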

Assay [6] in a line: Tanguay_ZF_120hpf_EYE_legacy: (Legacy) Oregon State University Tanguay Lab 120 Hour Post-fertilization zebrafish Assay for Eye Malformation (AID 2283636).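 Also: binary presence or absence of eye malformation scored by brightfield in 120 hpf larvae.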 In short, it runs like this:
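Binary brightfield scoring of eye defects at 120 hpf after static exposure from 6 hpf of single pronase-dechorionated wild-type embryos (28C, 0.64% DMSO). Non-mortality endpoints omitted where embryos died; fit vs DMSO.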

The nature of assay [7]: Tanguay_ZF_120hpf_SNOU_legacy: (Legacy) Oregon State University Tanguay Lab 120 Hour Post-fertilization zebrafish Assay for Snout Malformation (AID 2283637). The method, boiled down:
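Binary snout-malformation call at 120 hpf in wild-type 5D embryos, chorion removed by pronase, under static exposure from 6 hpf at 28C (0.64% DMSO). Embryos dying by 24 or 120 hpf excluded.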

A short description of assay [8]: Tanguay_ZF_120hpf_JAW_legacy: (Legacy) Oregon State University Tanguay Lab 120 Hour Post-fertilization zebrafish Assay for Jaw Malformation (AID 2283638).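 As to AC50: active means more embryos with jaw malformation than DMSO controls.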 In short, it runs like this: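 Binary jaw-malformation calls at 120 hpf by brightfield imaging; DMSO (0.64% v/v) = baseline. Embryos: 5D wild-type, pronase-dechorionated, one per well from 6 hpf, static exposure, 28C, sealed, dark.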

The nature of assay [9]: Tanguay_ZF_120hpf_OTIC_legacy: (Legacy) Oregon State University Tanguay Lab 120 Hour Post-fertilization zebrafish Assay for Otic Vesicle Malformation (AID 2283639). In short, it runs like this: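 Wild-type zebrafish larvae, whole-embryo exposure from early stage to 120 hpf at 28C. Binary brightfield scoring of otic vesicle morphology, fitted in the positive direction against the DMSO baseline.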

A short description of assay [10]: Tanguay_ZF_120hpf_PE_legacy: (Legacy) Oregon State University Tanguay Lab 120 Hour Post-fertilization zebrafish Assay for Pericardial Edema (AID 2283640).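 As to AC50: potency for increased incidence of pericardial edema versus DMSO baseline.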 The method, boiled down:
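Static waterborne exposure, 5D wild-type embryos, 28C, to 120 hpf; final DMSO 0.64% (vol/vol). Binary PE call at 120 hpf by brightfield; fitted upward vs DMSO baseline. 5uM trimethyltin chloride as positive control.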

The nature of assay [11]: Tanguay_ZF_120hpf_SOMI_legacy: (Legacy) Oregon State University Tanguay Lab 120 Hour Post-fertilization zebrafish Assay for Somite Malformation (AID 2283647). In short, it runs like this: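 Binary brightfield scoring of somite defects at 120 hpf in 5D wild-type larvae; one dechorionated embryo per well, static exposure from 6 hpf, 28C, sealed and dark. Final DMSO 0.64%; trimethyltin chloride 5uM positive control.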

Assay [12] in a line: Tanguay_ZF_120hpf_PFIN_legacy: (Legacy) Oregon State University Tanguay Lab 120 Hour Post-fertilization zebrafish Assay for Pectoral Fin Malformation (AID 2283648).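 Also: each larva judged yes or no for fin defect by brightfield with dead larvae skipped.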 The method, boiled down:
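Pectoral fin malformation was recorded as a binary endpoint at 120 hpf in wild-type Tropical 5D larvae, which had been dechorionated and exposed statically from 6 hpf at 28C in 0.64% DMSO. Dead embryos were excluded.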

Assay [13] is described as follows: Tanguay_ZF_120hpf_CFIN_legacy: (Legacy) Oregon State University Tanguay Lab 120 Hour Post-fertilization zebrafish Assay for Caudal Fin Malformation (AID 2283649). The method, boiled down: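 Dechorionated 5D wild-type zebrafish, static exposure 6–120 hpf, 28C, sealed and dark, 0.64% v/v DMSO final. Binary fin-malformation call at 120 hpf, brightfield; gain of signal vs DMSO baseline.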

Assay [14] is described as follows: Tanguay_ZF_120hpf_PIG_legacy: (Legacy) Oregon State University Tanguay Lab 120 Hour Post-fertilization zebrafish Assay for Pigmentation Malformation (AID 2283650). In short, it runs like this: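 Pigment malformation recorded as a binary call at 120 hpf in zebrafish (Tropical 5D) exposed singly from 6 hpf after pronase dechorionation. Static, sealed, 28C exposure, 0.64% DMSO; mortality excludes scoring; positive-direction fit against DMSO.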

Assay [15] in a line: Tanguay_ZF_120hpf_CIRC_legacy: (Legacy) Oregon State University Tanguay Lab 120 Hour Post-fertilization zebrafish Assay for Circulatory Malformation (AID 2283651). The method, boiled down: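 Binary circulatory-malformation call at 120 hpf via brightfield imaging, relative to DMSO controls. Embryos (5D strain, chorion removed) received static, light-shielded exposure at 28C.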

The nature of assay [16]: Tanguay_ZF_120hpf_SWIM_legacy: (Legacy) Oregon State University Tanguay Lab 120 Hour Post-fertilization zebrafish Assay for Swim Bladder Malformation (AID 2283654).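 Also: swim bladder malformation in each larva scored yes or no under brightfield.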 In short, it runs like this:
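Scoring is binary for swim bladder defects at 120 hpf, by brightfield inspection of zebrafish larvae. Embryos were exposed singly from 6 hpf after pronase dechorionation, at 28C with 0.64% DMSO; mortality excluded scoring.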

Assay [17] is described as follows: Tanguay_ZF_120hpf_TRUN_legacy: (Legacy) Oregon State University Tanguay Lab 120 Hour Post-fertilization zebrafish Assay for Truncated Body (AID 2283655). In short, it runs like this:
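Whole-embryo zebrafish screen: dechorionated 5D embryos, static exposure 6–120 hpf, 28C, sealed foil-covered plates, 0.64% DMSO. Binary truncation call; gain of signal versus DMSO baseline.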

Assay [18] in a line: Tanguay_ZF_120hpf_BRAI_legacy: (Legacy) Oregon State University Tanguay Lab 120 Hour Post-fertilization zebrafish Assay for Brain Malformation (AID 2283641). The method, boiled down: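 Read-out: binary brain morphology call at 120 hpf (brightfield), fitted in gain-of-signal direction vs DMSO. Wild-type Tropical 5D embryos, static exposure, 28C, 0.64% DMSO final; 5uM trimethyltin chloride as positive control.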

Structures are written as SMILES. Results filed as inconclusive are left out. Where a structure was tested more than once in an assay, its records may differ in their call. The source made the active and inactive calls. The calls were made as follows: active = hit-call score of the fitted dose curve at least 0.9, where 1 is the maximum; inconclusive = response in the unintended direction; inactive = score below 0.9.

Sequence of Cellular tumor antigen p53 (Homo sapiens) (P04637 whole entry, looked up): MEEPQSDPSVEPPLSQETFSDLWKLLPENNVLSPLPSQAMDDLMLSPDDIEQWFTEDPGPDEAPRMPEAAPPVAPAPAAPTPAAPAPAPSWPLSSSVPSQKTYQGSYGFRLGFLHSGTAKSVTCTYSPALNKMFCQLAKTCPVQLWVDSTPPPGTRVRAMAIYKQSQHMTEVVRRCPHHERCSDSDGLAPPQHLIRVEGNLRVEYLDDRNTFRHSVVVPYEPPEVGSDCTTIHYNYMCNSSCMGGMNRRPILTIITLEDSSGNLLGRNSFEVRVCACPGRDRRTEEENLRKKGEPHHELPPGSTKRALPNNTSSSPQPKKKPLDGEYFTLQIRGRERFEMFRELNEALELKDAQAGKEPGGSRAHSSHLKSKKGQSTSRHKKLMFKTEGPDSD

What is called AC50 is the concentration at which the activity in the assay is half-maximal. `CCOC(=O)C(Cl)Cc1cc(-n2nc(C)n(C(F)F)c2=O)c(F)cc1Cl` (stereo not given): the compound was called inactive in assay [1], in assay [2], in assay [3], in assay [15], in [16] and in assay [17]. For the same compound, the AC50 is 1270 nM (active) in assay [4]; 4230 nM (active) in [5]; 1700 nM (active) in assay [6]; 4260 nM (active) in assay [7]; 5220 nM (active) in [8]; 1820 nM (active) in assay [9]. The AC50 was 2580 nM (active) in assay [10]; 2220 nM (active) in assay [11]; 2190 nM (active) in assay [12]; 5090 nM (active) in assay [13]; 1880 nM (active) in assay [14].

In the case of `O=C(O)COc1nc(Cl)c(Cl)cc1Cl`, the compound was called inactive in assay [1], in [2], in assay [3], in assay [4], in assay [5] and in assay [6]. Further, the outcome in assay [7], in assay [8], in assay [9], in [10], in assay [11] and in [12] was inactive. The compound was called inactive in assay [13], in assay [14], in assay [15], in assay [16] and in assay [17].

On to `N#Cc1nn(-c2c(Cl)cc(C(F)(F)F)cc2Cl)c(N)c1S(=O)C(F)(F)F` (stereo not given), for which the call in assay [1], in assay [2], in [3], in assay [6], in assay [7] and in [8] was inactive. Moreover, the compound was classed as inactive in [9], in [10], in assay [18], in assay [12], in assay [13] and in assay [14]. Further, the call in [15], in assay [16] and in assay [17] was inactive. For the same compound, the half-maximal activity concentration (AC50) in assay [4] was 23.5 nM (active); in assay [5], 4620 nM (active).

Regarding `CN(C)C(=S)SSC(=S)N(C)C`, the outcome in assay [1], in assay [2], in [3], in [4], in [5] and in assay [6] was inactive. Moreover, the result in assay [7], in assay [8], in assay [9], in assay [10], in [11] and in [12] was inactive. Further, the compound was called inactive in assay [13], in assay [14], in assay [15] and in assay [17].

For `CCCCNC(=O)OCC#CI`, the compound was called inactive in assay [1], in assay [2], in assay [4], in assay [5], in assay [6] and in assay [7]. The result in assay [8], in assay [9], in [10], in [11], in assay [12] and in assay [13] was inactive. Besides, the compound was called inactive in [14], in [15], in assay [16] and in assay [17]. In addition, the AC50 in assay [2] is 12800 nM (active); in [3], 24000 nM (active).

Values taken from PubChem BioAssay (EPA / NIEHS).
